High-throughput results as filed in PubChem.
Compounds with a hit are over-represented: about 7.5% of the library has one in this group of screens.
TSHR antag: blocks TSH signaling through the human TSH receptor | TSHR-expressing cells, TSH-stimulated cAMP HTRF, 2 h; hits give low values | activity change, negative = inhibition, % at 11.5 µM | 0.2% of 330,000 active | AID 504810;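 active means activity change below a set negative limit, meaning inhibition stronger than a set level, cut at about -70% in these data; inconclusive means activity change between two set negative limits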
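Inhibition of cAMP made by TSHR-expressing cells under TSH stimulation (4nM final, EC80; 2 h, 37 deg C) is quantified with a one-step lysis HTRF kit, anti-cAMP cryptate versus cAMP-d2.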
B2AR arrestin: agonists driving beta-arrestin recruitment to human beta2-adrenergic receptor; P07550; 0.02% of 330,000 active; beta-arrestin recruitment to beta2AR, cell-based reporter; Potency, µM (titrated, usually from 46.1 µM), inactives show at the highest dose activation, actives largely listed as activators;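 further: potency means the concentration at half of the fitted maximal effect; 0% = DMSO controls and full agonism = EC100 isoproterenol or metaproterenol; nearly all actives have a fitted effect of over 65% in size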
ELG1 repair inh: blocks ELG1-dependent DNA repair in HEK293T cells. 2.3% of 330,000 active. AID 504467. Potency, µM (series often up to 46.1 µM), for the others: at the highest dose activity change, negative = inhibition, actives largely listed as inhibitors. HEK293T ELG1-luciferase reporter, luminescence, 16 h; DNA damage induced by 5-fluorouridine; further: potency means the concentration at half of the fitted maximal effect; nearly all actives have a fitted effect of over 55% in size
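HEK293T cells expressing luciferase-tagged ELG1 (2,000/well) received 5-Fluorouridine plus compound or DMSO for 16 hr at 37 °C. Luciferase was read by ONE-Glo luminescence after 30 min at room temperature.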
Gal4-VP16 FLuc: counter-screen for ROR gamma inhibitors: Gal4-VP16 reporter | Drosophila S2 Gal4-VP16 UAS-luciferase, luminescence, 20 h | Potency, µM (doses to about 53.6 µM), inactives show top-dose activity, negative = inhibition, most hits filed as inhibitors | AID 2546 | 3.5% of 310,000 active;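 further: Gal4-VP16 expression switched on by copper sulfate through the metallothionein promoter; potency means the concentration at half of the fitted maximal effect; nearly all actives have a fitted effect of over 50% in size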
RORgamma inh: inhibitors of mouse ROR gamma transcriptional activity | 5.4% of 310,000 active | Potency, µM (doses to about 53.6 µM), for inactives: at the highest dose activity change, negative = inhibition, usual class: inhibitors | AID 2551 | P51450 | Drosophila S2 Gal4-RORgamma UAS-luciferase reporter, 20 h; further: potency means the concentration at half of the fitted maximal effect; nearly all actives have a fitted effect of over 60% in size
Target sequence (P51450 whole entry, looked up, the tested form may be a part): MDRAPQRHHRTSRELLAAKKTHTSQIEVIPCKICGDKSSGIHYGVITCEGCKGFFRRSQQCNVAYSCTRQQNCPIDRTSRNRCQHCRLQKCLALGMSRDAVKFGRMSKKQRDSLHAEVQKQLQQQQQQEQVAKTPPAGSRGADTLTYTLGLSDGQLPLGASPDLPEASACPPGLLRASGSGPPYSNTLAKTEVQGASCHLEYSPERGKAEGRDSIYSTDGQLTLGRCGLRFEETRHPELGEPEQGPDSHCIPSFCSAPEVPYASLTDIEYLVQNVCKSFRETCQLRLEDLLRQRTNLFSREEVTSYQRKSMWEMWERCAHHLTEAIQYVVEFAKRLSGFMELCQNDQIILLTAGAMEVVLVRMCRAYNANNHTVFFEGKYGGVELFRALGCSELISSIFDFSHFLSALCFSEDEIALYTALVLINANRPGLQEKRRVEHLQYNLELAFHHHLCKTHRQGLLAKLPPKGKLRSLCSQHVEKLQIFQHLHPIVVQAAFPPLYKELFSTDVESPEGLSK
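Compounds are pin-transferred onto Drosophila Schneider cells expressing a copper-inducible Gal4–ROR gamma transactivation domain fusion. After 1 hr, copper sulfate is added to 700 uM final; luciferase is read 20 hr later.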
* hit, by the source's call; u = inconclusive; x = no result shown; [ ] = remark or other dose. Unless noted, the call rests on the fitted dose curve; in most records, active means well fitted curve in the direction sought with a large enough effect; inconclusive means small, poorly fitted or top-dose-only effect, or another doubt; inactive means no such curve, though single readings can be large; an effect the other way counts as inactive or inconclusive. Unless noted, on the % scale 0 is the no-effect control and ±100 the full control effect.

SMILES	TSHR antag	B2AR arrestin	ELG1 repair inh	Gal4-VP16 FLuc	RORgamma inh
CC(C)(C)c1ccc(OCC(=O)NNC(=S)NC(=O)c2ccccc2[N+](=O)[O-])c(Br)c1	8	-2%	5%	16µM*	11µM*
S=C(NCCc1ccccc1)N1CCN(C23CC4CC(CC(C4)C2)C3)CC1	6	-1%	u	-11%	18%
Cc1occc1C(=O)N/N=C/c1ccc(N(C)C)cc1	12	0%	u	u	10µM*
NC(=O)CCCSc1nc2ccccc2[nH]1	1	-1%	4%	23%	3%
Cc1nc(N2CCOCC2)c2nc(-c3ccccc3)n(CCN(C)C)c2n1	x	x	x	-3%	13%
CN1CCN(S(=O)(=O)c2ccc(NC(=S)NC(=O)C3CCC3)cc2)CC1	-6	0%	-8%	-2%	-6%
Cc1ccc(NC(=S)NC(=O)Cc2ccccc2)c(O)c1	40	0%	23%	u	20µM*
C[C@@]12C=Cc3occc3[C@H]1CC[C@@]13C[C@@H](CC[C@H]12)[C@@](O)(CO)C3	x	x	x	3%	-40%
CC[C@H](C)[C@H](NC(=O)c1ccccc1)C(=O)Nc1ccc(S(=O)(=O)Nc2cc(C)nc(C)n2)cc1	0	0%	10%	-5%	34%
NC(=S)N/N=C/c1ccc(-n2nncc2-c2ccc(Cl)cc2)cc1	x	1%	u	u	5.6µM*
S=c1[nH]cnc2scc(-c3ccccc3)c12	-6	-1%	-1%	0.5µM*	0.5µM*
C[C@H](O)C(N)C(=O)O (stereo not given in full)	x	x	x	-5%	-29%
COc1cccc(/C=N/NC(=O)CNC(=O)c2ccncc2)c1O	-2	0%	-15%	u	16µM*
COc1cccc(C2=NOC(C(=O)Nc3cc(OC)c(OC)c(OC)c3)C2)c1 (stereo not given)	4	0%	18µM*	-8%	43%
COc1ccc(C(=O)NC(=S)Nc2ccc3c4c(cccc24)CC3)cc1OC	2	-1%	3%	u	7.9µM*
CN(C)c1nc(N)nc(CSc2nc3cc(Cl)ccc3o2)n1	-5	0%	u	24%	4%
Clc1ccc(-c2nnc3n2CCCCC3)cc1	-4	0%	10%	5%	13%
Cn1c(CSCc2ccc(Cl)cc2Cl)n[nH]c1=S	5	0%	-2%	6.3µM*	0.79µM*
Cc1ccc(Nc2nnc(-c3ccc(N4CCOCC4)c([N+](=O)[O-])c3)c3ccccc23)cc1	-8	-1%	u	1%	0%
Cc1ccc(S(=O)(=O)Cc2nc3ccccc3c(=O)[nH]2)cc1	18	0%	1%	1%	1%
CCOC(=O)C1CCN(S(=O)(=O)c2ccc(CN3C(=O)c4cccnc4C3=O)cc2)CC1	34	0%	28%	-13%	6%
CCCCn1c(CNC(=O)C(C)(C)C)nc2ccccc21	2	0%	-2%	u	13µM*
Cc1ccc(N=c2ssnc2Cl)cc1	-8	0%	u	u	13µM*
Cc1cc(Cl)cc(C)c1OCCCCCn1ccnc1	-2	0%	-16%	18µM*	u
C[C@@H]1C[C@H](OC(=O)c2ccccc2O)CC(C)(C)C1	x	x	x	7%[17 µM]	14%[16.9 µM]
SMILES	TSHR antag	B2AR arrestin	ELG1 repair inh	Gal4-VP16 FLuc	RORgamma inh
Cc1c(Cl)cccc1NC(=S)NCCc1ccccn1	2	-1%	-23%	8.9µM*	2.5µM*
O=C(CN1CCN(S(=O)(=O)c2ccc(F)c(F)c2)CC1)Nc1ccccc1C(=O)NC1CC1	-11	0%	-9%	x	x
CNc1ncnc2sc(-c3ccccc3)cc12	-30	0%	13%	4%	-8%
O=C(Nc1ccc(N2CCN(C(=O)c3ccco3)CC2)cc1)c1ccco1	-11	0%	6%	-1%	26%
CN(C(=S)NC(=O)Cc1ccccc1)c1ccccc1	0	0%	2%	u	10µM*
COc1ccc(N(CC(=O)Nc2ccc3c(c2)OCO3)S(=O)(=O)c2ccccc2)c(OC)c1	14	0%	15µM*	2%	6%
Cc1ccc(-c2cc(=O)c3cc(C)ccc3[nH]2)cc1	-12	0%	u	16µM*	10µM*
O=C(CNC(=S)N(Cc1ccccc1)Cc1ccccc1F)NCc1ccc(Cl)cc1	-24	0%	23µM*	-15%	2µM*
Cc1ccc(S(=O)(=O)N2CCC(C(=O)OCC(=O)N3CCCC(C)C3)CC2)cc1C (stereo not given)	-2	0%	2%	x	x
Cc1ccc(-c2nn(-c3ccccc3)cc2C=C2C(=O)CC(C)(C)CC2=O)cc1	12	0%	5%	-7%	10%
CCC1(c2ccc(Cl)cc2)NC(=S)N(c2ccc(C)cc2)N1 (stereo not given)	1	4%	u	1%	1.8µM*
COc1ccc(S(=O)(=O)NCc2ccncc2)cc1NC(=O)c1ccccc1	-4	0%	-23%	x	x
Cc1ccc(N/N=C(/Sc2nnnn2-c2ccccc2)C(=O)c2ccccc2)cc1	3	-1%	-1%	u	10µM*
O=C(COC(=O)c1ccc(F)cc1F)Nc1cccc(S(=O)(=O)N2CCOCC2)c1	-6	0%	7%	x	x
CC12CC3CC(C)(C1)CC(C(=O)NC1=NCCS1)(C3)C2	29	0%	-9%	7.9µM*	2.8µM*
COc1ccc(C(=O)Nn2c(SCC(=O)NC3CCCC3)nc3ccccc3c2=O)cc1	-5	0%	u	u	u
COCC(=O)Nc1ncc(S(=O)(=O)c2ccc([N+](=O)[O-])cc2)s1	-4	0%	-7%	8%	-34%
CCN(CC)c1ccc(NC(=S)Nc2ccc(F)cc2)cc1	-4	0%	18%	u	8.9µM*
Oc1ccc(N=Nc2ccc3c(c2)OCCO3)c2cccnc12	25	0%	u	-22%	0%
Cc1nc2cnc(N3CCNCC3)nc2n(CCC#N)c1=O	x	x	x	-8%	-2%
Cc1[nH]nc2c1C1(CCN(C(=O)OCc3ccccc3)CC1)C(C#N)=C(N)O2	-9	0%	2%	u	5µM*
COCCNc1ncnc2ccc(-c3ccccc3C(F)(F)F)cc12	x	x	x	-15%	u
O=C(N/N=C/c1cccs1)c1cc(-c2ccc3ccccc3c2)n[nH]1	3	7%	-21%	5µM*	3.2µM*
COc1cc(NC(=S)N2CCc3ccccc3C2)cc(OC)c1	0	0%	1%	u	14µM*
c1ccc2c(CCNc3ncnc4nc[nH]c34)c[nH]c2c1	-12	0%	6.5µM*	u	u
CCCCCCCCn1cnc2c(N)c(C)c(C)cc21	7	0%	10%	u	10µM*
